Test [1] concerns the target Protein phosphatase methylesterase 1 (Homo sapiens) (UniProt Q9Y570). The test can be described thus: human PME-1 methylesterase inhibition confirmation – biochemical, fluorescence polarization, FP-Rh probe, triplicate (AID 2171).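 Note: 0% = enzyme with DMSO and 100% = wells lacking PME-1.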 The settings on record: recombinant PME-1, FP-Rh probe fluorescence polarization; at 5.9 µM; stronger effect = higher value. On the technique in general: Polarisation of emitted light reports the rotation of a fluorescent probe.

The nature of test [2]: blockers of IL-6 STAT3 signaling – U3A cells, luciferase, luminescence, confirmation (AID 1265;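 active = inhibition above the hit cutoff computed for the primary STAT3 screen, cut at about 44% in these data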;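 note: 0% = IL-6 plus DMSO and 100% = IL-6 plus nifuroxazide control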). The settings on record: IL-6 STAT3 luciferase reporter, at 5.7 µM, stronger effect = higher value.
Test [3] in a line: inhibition of TNF-alpha-driven NF-kB transcription – cell-based, HEK293T, luciferase, TNF-alpha stimulus, counter-screen for STAT3 inhibitor project, confirmation (AID 1308;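 active = inhibition above the mean of solvent-only control wells plus 3 SD, cutoff set per campaign, cut at about 13% in these data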;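 note: 0% = TNF-alpha with DMSO and 100% = TNF-alpha with MG high control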). The settings on record: HEK293T NF-kB luciferase reporter, TNF-alpha induced; at 5.7 µM; stronger effect = higher value. On the technique in general: The purpose of a counterscreen is to sort out artefacts and off-target activity.

Test [4] in a line: inhibition of STAT1-driven transcription – cell-based, NIH 3T3, luciferase luminescence, IFN-gamma, counter-screen for STAT3 inhibitor project, confirmation (AID 1317;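 active = inhibition above the mean plus 3 SD of solvent-only control wells, limit set per screening run, cut at about 16% in these data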;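 note: 0% = DMSO with IFN-gamma and 100% = nifuroxazide control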). The settings on record: NIH 3T3 STAT1-luciferase reporter, IFN-gamma induced, at 5.7 µM, stronger effect = higher value.
Test [5] in a line: StAR promoter reporter inhibitors, counter-screen for LRH-1 inverse agonist project, cell-based, luminescence, high throughput (AID 651611; in the data active = inhibition above about 28%). The settings on record: StAR promoter luciferase reporter counterscreen, at 3.6 µM, stronger effect = higher value.
Test [6] deals with Nuclear receptor subfamily 5 group A member 2 (Homo sapiens) (UniProt O00482). In words: NR5A2 activity suppression in reporter cells – cell-based, luminescence, confirmation (AID 651613; in the data active = inhibition above about 42%;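 note: HEK293T cells co-transfected with LRH-1 and StAR promoter luciferase reporter; 0% = vehicle wells and 100% = parental cells lacking receptor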). The settings on record: cell-based LRH-1 luciferase reporter, inverse agonism; at 3.6 µM; stronger effect = higher value. (In general: A reporter such as luciferase makes a cellular process visible.)
In test [7] the target is Steroidogenic factor 1 (Homo sapiens) (UniProt Q13285). In words: inverse agonism at SF1 nuclear receptor – cell-based, luminescence, high throughput, counter-screen for LRH-1 inverse agonist project (AID 651614; in the data active = inhibition above about 44%;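 note: cells cotransfected with StAR promoter reporter and SF1 expression vector; 0% = vehicle on cells with receptor and 100% = vehicle on cells lacking receptor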). The settings on record: cell-based SF1 luciferase reporter, at 3.6 µM, stronger effect = higher value.
The nature of test [8]: compounds suppressing VP16-driven luciferase signal – cell-based, luminescence, high throughput, counter-screen for LRH-1 inverse agonist project (AID 651615; in the data active = inhibition above about 33%). The settings on record: Gal4-VP16 luciferase reporter cells, at 3.6 µM, stronger effect = higher value.
Test [9] can be described thus: VP16-driven transactivation reporter suppression – cell-based, luminescence, HEK293, counter-screen for COUP-TFII antagonist project (AID 687007; in the data active = inhibition above about 13%). The settings on record: HEK293 Gal4-VP16 luciferase reporter, at 8.5 µM, stronger effect = higher value.
The target in test [10] is COUP transcription factor 2 (Homo sapiens) (UniProt P24468). In words: retest of COUP-TFII reporter suppressors – cell-based, luciferase reporter, HEK293, triplicate, confirmation (AID 687008;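 active = mean inhibition over three repeats above a set limit taken from the earlier primary screen, cut at about 38% in these data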;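 note: 100% = cells given the luciferase reporter alone without the COUP-TF2 vector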). The settings on record: HEK293 NGFI-A luciferase reporter, luminescence; at 8.5 µM; stronger effect = higher value.
Test [11] addresses Nuclear receptor coactivator 3 (Homo sapiens) (UniProt Q9Y6Q9). The test can be described thus: NCOA3 GAL4-fusion reporter inhibition – cell-based, luminescence, quadruplicate, confirmation (AID 588792;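 active = mean inhibition over 43.08%, the solvent-only control mean plus 3 SD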;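 note: 0% = DMSO treated cells and 100% = gossypol at 36 µM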). The settings on record: HEK293 GAL4-SRC3 luciferase reporter, at 3.6 µM, stronger effect = higher value.
The subject of test [12] is transactivating tegument protein VP16 (Human herpesvirus 1), Gal4-VP16 luciferase reporter. In words: repression of VP16-driven luciferase reporter – cell-based, luminescence, high throughput, counter-screen for SRC3 inhibitor project (AID 588794; in the data active = inhibition above about 30%). The settings on record: mammalian cells, at 3.6 µM, stronger effect = higher value.
The target in test [13] is (Lyso)-N-acylphosphatidylethanolamine lipase (Mus musculus) (UniProt Q8VD66). In words: mouse ABHD4 hydrolase blockers, triplicate – biochemical, fluorescence polarization, confirmation (AID 720658;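 active = mean inhibition across replicates above the hit cutoff set in the primary screen, cut at about 30% in these data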;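 note: 0% = wild-type ABHD4 with DMSO and 100% = catalytically dead S159A mutant with DMSO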). The settings on record: purified mABHD4, FP-Rh probe fluorescence polarization; at 8.92 µM; stronger effect = higher value.
For test [14], the system named is HIV-1 integrase (multimerization). In words: stimulation of HIV-1 integrase oligomerization – biochemical, TR-FRET, counter-screen for LEDGF/p75 integration inhibitor project (AID 1053131; in the data active = activation above about 8.9%). The settings on record: TR-FRET HIV-1 integrase multimerization, at 7.7 µM, stronger effect = higher value.
The nature of test [15]: compounds disturbing TR-FRET signal readout – biochemical, HIV-1 IN multimerization, artefact control for LEDGF/p75-dependent integration inhibitor project, confirmation (AID 1053135;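 active = inhibition above the mean over all tested compounds plus 3 SD, which no compound reached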;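 note: 0% = integrase with antibodies and DMSO and 100% = antibodies without integrase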). The settings on record: TR-FRET optical interference counterscreen, at 7.7 µM, stronger effect = higher value.
Test [16] deals with HIV-1 integrase / human LEDGF/p75 complex. In words: blockers of LEDGF/p75-dependent integrase activity – biochemical, TR-FRET, confirmation (AID 1053136; in the data active = inhibition above about 14%). The settings on record: TR-FRET LEDGF/p75-dependent HIV-1 integration, at 3.7 µM, stronger effect = higher value.
In test [17] the target is Sphingosine 1-phosphate receptor 4 (Homo sapiens) (UniProt O95977). The test can be described thus: blockers of human S1P4 signalling – cell-based, confirmation (AID 1524; in the data active = inhibition above about 30%). The settings on record: S1P4-expressing cell line, antagonist mode, reporter read-out; at 4.98 µM; stronger effect = higher value.
The target in test [18] is Sphingosine 1-phosphate receptor 1 (Homo sapiens) (UniProt P21453). In words: blockade of human S1P1 receptor – cell-based, counter-screen for S1P4 antagonist project (AID 1564; in the data active = inhibition above about 40%;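 note: receptor stimulated with S1P near its EC80; 0% = agonist stimulated wells and 100% = vehicle only wells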). The settings on record: cell-based S1P1 antagonist counterscreen, at 4.98 µM, stronger effect = higher value.
Test [19] addresses Bcl-2-like protein 1 (Homo sapiens) (UniProt Q07817). The test can be described thus: Bcl-xL BH3-peptide displacement, hit confirmation – biochemical, fluorescence polarization, counter-screen for MCL1 inhibitor project (AID 2166;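 active = inhibition above a cutoff equal to the mean inhibition of all tested compounds plus 3 SD, cut at about 30% in these data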). The settings on record: GST-Bcl-xL / FITC-Bim BH3 peptide FP binding; at 10.9 µM; stronger effect = higher value.
Test [20] addresses Induced myeloid leukemia cell differentiation protein Mcl-1 (Homo sapiens) (UniProt Q07820). In words: MCL1-BIM peptide interaction disruptors – biochemical, fluorescence polarization, triplicate, confirmation (AID 2168;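 active = inhibition above the average of all tested compounds plus 3 SD, cut at about 40% in these data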;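 note: 0% = DMSO wells and 100% = unlabeled Bim-BH3 control peptide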). The settings on record: GST-MCL1 / FITC-Bim-BH3 fluorescence polarization; at 10.9 µM; stronger effect = higher value.
In test [21] the target is Platelet-activating factor acetylhydrolase (Homo sapiens) (UniProt Q13093). In words: inhibition of plasma PAF acetylhydrolase – biochemical, fluorescence polarization, human, confirmation (AID 463230;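 active = mean inhibition of the triplicate above the hit cutoff set for the earlier primary screen, cut at about 25% in these data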;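 note: 0% = enzyme with DMSO and 100% = wells lacking pPAFAH enzyme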). The settings on record: recombinant pPAFAH, FP-Rh probe fluorescence polarization; at 3.39 µM; stronger effect = higher value.

The term inhibition denotes the drop in the measured response relative to a control, in per cent.

Unmarked numbers belong to inactive results. This is one part of the list. Calls of active or inactive are those of the source.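 Rule for the calls, unless noted: active = inhibition above the hit cutoff set in the earlier primary screen (cut at about 27% in these data); inactive = the rest.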

Sequence of Protein phosphatase methylesterase 1 (Homo sapiens) (Q9Y570 whole entry, looked up): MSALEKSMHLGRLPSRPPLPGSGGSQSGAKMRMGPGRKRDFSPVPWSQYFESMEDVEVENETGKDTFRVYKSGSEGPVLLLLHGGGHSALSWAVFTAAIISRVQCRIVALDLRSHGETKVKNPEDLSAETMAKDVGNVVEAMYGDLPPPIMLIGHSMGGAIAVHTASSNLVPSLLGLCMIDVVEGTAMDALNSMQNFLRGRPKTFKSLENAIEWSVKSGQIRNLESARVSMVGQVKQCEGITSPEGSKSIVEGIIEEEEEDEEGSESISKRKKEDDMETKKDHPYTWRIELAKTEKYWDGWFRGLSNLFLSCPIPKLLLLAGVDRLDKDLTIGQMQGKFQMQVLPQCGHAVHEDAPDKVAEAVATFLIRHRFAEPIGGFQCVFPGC
Sequence of COUP transcription factor 2 (Homo sapiens) (P24468 whole entry, looked up, the tested form may be a part): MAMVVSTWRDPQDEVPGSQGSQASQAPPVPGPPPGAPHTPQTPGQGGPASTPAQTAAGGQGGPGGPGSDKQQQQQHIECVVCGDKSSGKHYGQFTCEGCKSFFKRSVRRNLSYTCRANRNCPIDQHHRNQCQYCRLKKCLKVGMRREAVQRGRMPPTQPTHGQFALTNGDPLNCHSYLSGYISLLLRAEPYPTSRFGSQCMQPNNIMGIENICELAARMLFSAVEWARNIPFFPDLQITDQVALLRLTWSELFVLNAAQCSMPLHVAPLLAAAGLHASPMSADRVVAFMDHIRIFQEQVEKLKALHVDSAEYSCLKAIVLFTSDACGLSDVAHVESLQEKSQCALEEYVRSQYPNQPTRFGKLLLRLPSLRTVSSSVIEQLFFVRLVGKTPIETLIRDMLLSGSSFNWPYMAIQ
Sequence of Bcl-2-like protein 1 (Homo sapiens) (Q07817 whole entry, looked up): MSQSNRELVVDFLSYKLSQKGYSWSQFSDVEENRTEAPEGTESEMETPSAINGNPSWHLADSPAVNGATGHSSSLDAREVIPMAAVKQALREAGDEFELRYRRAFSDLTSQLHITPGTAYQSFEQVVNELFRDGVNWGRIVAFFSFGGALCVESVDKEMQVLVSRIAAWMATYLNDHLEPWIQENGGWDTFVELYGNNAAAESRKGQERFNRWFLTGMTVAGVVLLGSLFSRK
Sequence of Nuclear receptor coactivator 3 (Homo sapiens) (Q9Y6Q9 whole entry, looked up, the tested form may be a part): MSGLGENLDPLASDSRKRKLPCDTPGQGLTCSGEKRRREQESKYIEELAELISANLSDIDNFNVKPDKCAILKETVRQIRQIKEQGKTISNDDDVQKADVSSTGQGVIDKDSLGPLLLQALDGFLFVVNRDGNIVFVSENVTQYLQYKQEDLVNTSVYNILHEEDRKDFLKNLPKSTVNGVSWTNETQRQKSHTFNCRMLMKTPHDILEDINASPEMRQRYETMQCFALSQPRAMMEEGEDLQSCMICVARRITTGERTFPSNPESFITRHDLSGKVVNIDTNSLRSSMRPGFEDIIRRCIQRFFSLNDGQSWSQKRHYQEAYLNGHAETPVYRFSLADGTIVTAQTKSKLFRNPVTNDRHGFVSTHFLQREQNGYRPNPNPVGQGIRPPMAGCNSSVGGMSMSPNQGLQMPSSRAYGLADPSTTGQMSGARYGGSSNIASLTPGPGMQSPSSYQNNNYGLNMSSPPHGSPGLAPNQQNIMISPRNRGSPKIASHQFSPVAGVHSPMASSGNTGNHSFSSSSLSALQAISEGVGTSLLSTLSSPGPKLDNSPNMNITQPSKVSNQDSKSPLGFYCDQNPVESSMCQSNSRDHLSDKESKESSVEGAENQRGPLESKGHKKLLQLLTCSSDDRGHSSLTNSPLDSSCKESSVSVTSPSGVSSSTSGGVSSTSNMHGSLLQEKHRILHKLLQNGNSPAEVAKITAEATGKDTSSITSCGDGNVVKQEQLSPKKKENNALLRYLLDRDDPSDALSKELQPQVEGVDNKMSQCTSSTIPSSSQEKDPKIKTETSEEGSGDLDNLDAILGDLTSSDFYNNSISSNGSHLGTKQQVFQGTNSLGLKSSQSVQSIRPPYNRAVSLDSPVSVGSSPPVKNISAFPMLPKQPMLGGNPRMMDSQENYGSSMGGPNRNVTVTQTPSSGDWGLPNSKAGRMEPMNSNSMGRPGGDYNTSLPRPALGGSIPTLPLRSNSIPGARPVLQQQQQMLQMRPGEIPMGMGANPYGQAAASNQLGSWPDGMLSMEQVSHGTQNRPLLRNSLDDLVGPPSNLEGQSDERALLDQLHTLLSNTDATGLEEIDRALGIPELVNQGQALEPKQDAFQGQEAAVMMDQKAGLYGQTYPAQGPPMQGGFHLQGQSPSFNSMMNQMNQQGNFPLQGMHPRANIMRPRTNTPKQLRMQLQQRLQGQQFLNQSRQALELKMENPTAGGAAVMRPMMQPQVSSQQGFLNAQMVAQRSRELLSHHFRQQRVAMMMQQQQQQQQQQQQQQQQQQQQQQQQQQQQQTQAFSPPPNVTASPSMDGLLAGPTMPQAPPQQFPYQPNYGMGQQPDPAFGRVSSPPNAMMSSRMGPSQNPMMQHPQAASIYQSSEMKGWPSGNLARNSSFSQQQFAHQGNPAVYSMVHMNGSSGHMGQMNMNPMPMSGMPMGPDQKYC
Sequence of Platelet-activating factor acetylhydrolase (Homo sapiens) (Q13093 whole entry, looked up): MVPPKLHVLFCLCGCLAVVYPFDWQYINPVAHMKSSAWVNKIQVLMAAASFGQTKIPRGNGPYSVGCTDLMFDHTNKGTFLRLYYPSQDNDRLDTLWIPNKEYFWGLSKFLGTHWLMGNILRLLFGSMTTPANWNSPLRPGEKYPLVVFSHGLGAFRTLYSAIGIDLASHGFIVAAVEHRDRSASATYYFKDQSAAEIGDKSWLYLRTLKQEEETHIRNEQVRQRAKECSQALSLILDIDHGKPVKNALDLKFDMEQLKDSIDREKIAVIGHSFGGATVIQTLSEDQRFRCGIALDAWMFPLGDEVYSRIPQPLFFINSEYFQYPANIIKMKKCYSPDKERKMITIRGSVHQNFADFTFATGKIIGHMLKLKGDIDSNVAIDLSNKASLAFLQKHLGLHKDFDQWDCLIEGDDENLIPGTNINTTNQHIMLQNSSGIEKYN
Sequence of Sphingosine 1-phosphate receptor 4 (Homo sapiens) (O95977 whole entry, looked up): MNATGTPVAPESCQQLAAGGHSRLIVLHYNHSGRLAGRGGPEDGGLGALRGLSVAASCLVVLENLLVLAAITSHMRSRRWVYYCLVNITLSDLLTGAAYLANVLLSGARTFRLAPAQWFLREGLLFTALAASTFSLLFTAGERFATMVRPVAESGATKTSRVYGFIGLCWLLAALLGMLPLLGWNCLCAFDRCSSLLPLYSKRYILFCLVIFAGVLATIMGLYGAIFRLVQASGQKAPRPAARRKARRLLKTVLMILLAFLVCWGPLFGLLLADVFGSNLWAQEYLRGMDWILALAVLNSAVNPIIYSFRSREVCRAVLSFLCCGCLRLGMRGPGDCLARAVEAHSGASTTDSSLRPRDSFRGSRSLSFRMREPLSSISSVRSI
Sequence of Sphingosine 1-phosphate receptor 1 (Homo sapiens) (P21453 whole entry, looked up): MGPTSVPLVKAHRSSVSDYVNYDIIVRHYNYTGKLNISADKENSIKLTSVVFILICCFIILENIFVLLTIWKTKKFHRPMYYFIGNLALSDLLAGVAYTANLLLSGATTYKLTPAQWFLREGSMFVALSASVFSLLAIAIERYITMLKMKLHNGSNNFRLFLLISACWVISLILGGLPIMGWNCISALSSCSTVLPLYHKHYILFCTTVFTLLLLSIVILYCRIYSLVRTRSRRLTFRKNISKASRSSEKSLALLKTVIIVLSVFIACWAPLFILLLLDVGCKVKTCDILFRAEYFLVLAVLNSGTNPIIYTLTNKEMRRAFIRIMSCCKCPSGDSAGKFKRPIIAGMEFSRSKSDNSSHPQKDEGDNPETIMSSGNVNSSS
Sequence of Induced myeloid leukemia cell differentiation protein Mcl-1 (Homo sapiens) (Q07820 whole entry, looked up): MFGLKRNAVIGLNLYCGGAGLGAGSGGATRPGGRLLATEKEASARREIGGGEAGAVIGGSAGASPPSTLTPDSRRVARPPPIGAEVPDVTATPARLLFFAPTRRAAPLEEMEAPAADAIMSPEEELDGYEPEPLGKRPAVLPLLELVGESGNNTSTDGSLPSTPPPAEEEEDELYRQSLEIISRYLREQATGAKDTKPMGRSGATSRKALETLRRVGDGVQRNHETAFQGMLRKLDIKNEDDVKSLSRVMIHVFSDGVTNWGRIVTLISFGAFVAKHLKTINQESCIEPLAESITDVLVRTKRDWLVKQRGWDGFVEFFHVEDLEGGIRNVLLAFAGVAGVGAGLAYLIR
Sequence of Steroidogenic factor 1 (Homo sapiens) (Q13285 whole entry, looked up, the tested form may be a part): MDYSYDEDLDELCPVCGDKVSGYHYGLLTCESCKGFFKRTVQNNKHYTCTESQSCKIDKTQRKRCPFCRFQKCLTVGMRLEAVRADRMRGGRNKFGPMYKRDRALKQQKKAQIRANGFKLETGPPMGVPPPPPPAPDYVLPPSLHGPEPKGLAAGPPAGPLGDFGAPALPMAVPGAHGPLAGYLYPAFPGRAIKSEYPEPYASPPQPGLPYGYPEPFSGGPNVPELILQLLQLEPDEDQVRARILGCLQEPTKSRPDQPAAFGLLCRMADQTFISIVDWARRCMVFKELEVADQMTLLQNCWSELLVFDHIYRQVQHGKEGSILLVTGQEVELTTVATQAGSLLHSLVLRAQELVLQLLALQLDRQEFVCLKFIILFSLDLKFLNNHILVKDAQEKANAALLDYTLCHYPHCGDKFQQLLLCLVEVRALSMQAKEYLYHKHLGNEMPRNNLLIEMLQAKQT
Sequence of (Lyso)-N-acylphosphatidylethanolamine lipase (Mus musculus) (Q8VD66 whole entry, looked up): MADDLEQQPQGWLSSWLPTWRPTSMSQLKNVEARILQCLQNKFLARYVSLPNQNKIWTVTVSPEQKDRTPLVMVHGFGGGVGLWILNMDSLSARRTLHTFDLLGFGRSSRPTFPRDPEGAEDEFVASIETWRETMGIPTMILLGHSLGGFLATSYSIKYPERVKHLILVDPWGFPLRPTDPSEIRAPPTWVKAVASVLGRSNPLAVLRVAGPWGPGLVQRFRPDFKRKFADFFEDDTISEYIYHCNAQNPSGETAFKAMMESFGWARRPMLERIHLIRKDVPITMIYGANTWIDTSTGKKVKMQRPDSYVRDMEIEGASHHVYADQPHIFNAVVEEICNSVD

Turning to `Oc1c(Br)c(Br)c(Br)c(Br)c1Br`, in [1], the inhibition was 84.2% (active).
Turning to `CC(C)C(=O)c1cn(Cc2ccccc2C#N)c2ccccc12`, the inhibition in test [1] was 62.8% (active).
Regarding `CC1=CC(=Cc2sc3ccccc3[n+]2C)C=C(C)O1`, the inhibition was 77.1% (active) in test [2]; 22.8% (active) in [3]; 22.2% (active) in [4]; 50.2% (active) in test [5]; 105% (active) in test [6]; 80.4% (active) in test [7]. For the same molecule, the values for the inhibition in test [8], in [9] and in test [10] were 87.6% (active), 8.63% and 55% (active), respectively.
`CCOc1cccc(=NC2CCCCC2)c2c(C)[nH]c(C)c12`: the inhibition in test [11] was 21.3%; in test [12], 20.1%; in test [13], 16.3%; in test [15], -0.97%; in test [16] it was -1.3%. Moreover, the activation in test [14] was 0.2%.
Take `Cc1cc(/C=C2/C(=O)NC(=O)N(Cc3ccco3)C2=O)c(C)n1-c1ccc(C(=O)O)cc1`: the activation in test [14] was 5.24%. Besides, the results for the inhibition in [15] and in test [16] were -26.4% and 36.5% (active), respectively.
As for `NP(=O)(OCCCc1ccccc1)Oc1ccccc1Cl` (stereo not drawn), in test [1], the inhibition is 86.4% (active).
As to `CCCCn1c(C)c(C(=O)OCC)c2c(CN3CCCC3)c(O)ccc21`, in test [1], the inhibition is 10.3%.
For `CN(C)CC1Oc2ccccc2OC1(O)c1ccccc1` (stereo not drawn), the inhibition is 100% (active) in [17] and 23.3% in [18].
As for `O=c1[nH]c(=S)[nH]c(O)c1N=Nc1cc(S(=O)(=O)Nc2ccc(Cl)cc2)ccc1Cl`, in test [1], the inhibition was 40.5% (active).
As for `CC(C)CCOP(N)(=O)Oc1ccccc1Cl` (stereo not drawn), in [1], the inhibition is 42.3% (active).
Same read-out and setting: the same measure for `COc1ccc(C(O)P(=O)(Oc2ccccc2)Oc2ccccc2)cc1` (stereo not drawn): 42.8% (active); for `Cc1cc(Br)c(NC(=O)CN2CC=C(c3ccccc3)CC2)c(Br)c1`: 44.9% (active).
With `O=C1NC(=O)N(c2ccccc2)C(=O)/C1=C/c1ccc([N+](=O)[O-])s1`, the results for the inhibition in test [19], in [20] and in test [21] were 36.9% (active), 66.3% (active) and 44% (active), respectively.
For the molecule `CC(=O)c1ccc2c(c1)C1C(Cl)C(Sc3ccccc3[N+](=O)[O-])CC1C(C(=O)O)N2` (stereo not drawn), the inhibition in test [1] is 25.9%.
Turning to `Cc1oc(-c2ccccc2)nc1CN1C(=O)CN=C(c2ccccc2)c2ccccc21`, in [1], the inhibition is 66.1% (active).

Source of the values: PubChem BioAssay.
